From PubChem BioAssay (NCI)
The panel holds about 83,000 compounds, 20% with a hit somewhere; the sample as a whole holds those more often.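 Interpretation: 100, growth as untreated; towards 0, rising growth inhibition; 0, no net growth; 0 to -100, cell death. Compounds scoring below 10 were considered active.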 Calls of active or inactive are those of the source.

Key:
Test in all cases: NCI-60 one-dose screen, 48 h (100 = growth as untreated, 0 = no growth, -100 = all killed)
Conditions in all cases: 10 µM unless noted
[1] = system: SK-MEL-2 melanoma
[2] = system: EKVX NSCLC
[3] = system: SN12C renal
[4] = system: UO-31 renal
[5] = system: TK-10 renal
[6] = system: ACHN renal
[7] = system: CAKI-1 renal
[8] = system: A498 renal
[9] = system: CCRF-CEM leukemia
[10] = system: MOLT-4 leukemia
[11] = system: SR leukemia
[12] = system: RPMI-8226 leukemia
[13] = system: OVCAR-8 ovarian
[14] = system: OVCAR-5 ovarian
[15] = system: SK-OV-3 ovarian
[16] = system: IGROV1 ovarian
[17] = system: OVCAR-3 ovarian
[18] = system: HS 578T breast
[19] = system: NCI/ADR-RES ovarian

Measured: growth

c1coc2occoc=2o1
inactive: [1] 105% | [2] 106% | [3] 89.2% | [4] 92.5% | [5] 103% | [6] 102% | [7] 101% | [8] 107% | [9] 98.9% | [10] 114% | [11] 114% | [12] 100% | [13] 107% | [14] 101% | [15] 99.6% | [16] 109% | [17] 103% | [18] 104% | [19] 107%

Cc1cc(C)c(S(=O)(=O)/N=c2/n(-c3ccccc3)nc3n2CCN3C2=NCCN2)c(C)c1
inactive: [1] 104% | [2] 83% | [3] 79.8% | [4] 61.2% | [5] 92.5% | [6] 90% | [7] 74.4% | [8] 61.8% | [9] 83.7% | [10] 66.2% | [11] 39.9% | [12] 76% | [13] 86.7% | [14] 86.5% | [15] 83.2% | [16] 65.5% | [17] 88.7% | [18] 79.3% | [19] 89.1%

N#Cc1c(Cl)nc(SCC2CO2)nc1-c1ccccc1 (configuration not stated)
inactive: [1] 70.1% | [2] 99.6% | [3] 95.9% | [4] 66.1% | [5] 111% | [6] 95.5% | [7] 87.9% | [8] 108% | [9] 110% | [10] 113% | [11] 89.8% | [12] 103% | [13] 51.6% | [14] 101% | [15] 70.2% | [17] 137% | [18] 121% | [19] 108%

C=C(CN=[N+]=[N-])[C@@H]1CC[C@]2(C)[C@H](CC[C@@H]3[C@H]4[C@H]5OC(=O)[C@@]4(CCC5(C)C)CC[C@]32C)[C@@]1(C)CCC#N
inactive: [1] 83.4% [100 µM] | [2] 90.6% [100 µM] | [3] 76.2% [100 µM] | [4] 80.2% [100 µM] | [5] 105% [100 µM] | [6] 93.9% [100 µM] | [7] 53.5% [100 µM] | [8] 85.2% [100 µM] | [9] 74.6% [100 µM] | [10] 58% [100 µM] | [11] 64% [100 µM] | [12] 57% [100 µM] | [13] 92.2% [100 µM] | [14] 98.3% [100 µM] | [15] 75.4% [100 µM] | [16] 106% [100 µM] | [17] 82.5% [100 µM] | [18] 88.5% [100 µM] | [19] 90.8% [100 µM]

COc1ccc(-c2cc(-c3ccccc3)nc(SCCCCCC(=O)NO)n2)cc1
active: [10] 9.24%
inactive: [1] 61.4% | [2] 67.5% | [3] 81.4% | [4] 41.6% | [5] 34.8% | [6] 48.9% | [7] 33.4% | [8] 57.1% | [9] 13.8% | [11] 21.9% | [12] 21.2% | [13] 36.1% | [14] 41.4% | [15] 50.3% | [16] 51.7% | [17] 65% | [19] 56.9%

O=[N+]([O-])c1cccc(/C=C/c2ccc3ccccc3n2)c1
inactive: [1] 68% | [2] 79.8% | [3] 83% | [4] 76.6% | [5] 64.4% | [6] 53% | [7] 78.3% | [8] 125% | [9] 82.1% | [10] 75.3% | [11] 78.2% | [12] 90.7% | [13] 57.1% | [14] 130% | [15] 70.8% | [16] 79.9% | [17] 88.5% | [19] 71.2%

O=C(O)c1cc([N+](=O)[O-])ccc1Br
inactive: [1] 107% | [2] 98.5% | [3] 101% | [4] 86.3% | [5] 95.5% | [6] 94.2% | [7] 97.6% | [8] 106% | [9] 105% | [10] 99.8% | [11] 112% | [12] 99% | [13] 101% | [14] 90.8% | [15] 113% | [16] 103% | [18] 106% | [19] 98.1%

CC1(C)C(=O)/C(=C\c2ccco2)C[C@]2(C)[C@H]3CC=C4[C@@H]5C[C@](C)(C(=O)O)CC[C@]5(C)CC[C@@]4(C)[C@]3(C)CC[C@@H]12
active: [1] -57.5% [100 µM] | [2] -71.4% [100 µM] | [3] -50.8% [100 µM] | [4] -95.5% [100 µM] | [5] -46.1% [100 µM] | [6] -79.9% [100 µM] | [7] -66.6% [100 µM] | [8] -89.2% [100 µM] | [9] -22.7% [100 µM] | [10] -21% [100 µM] | [12] 0.425% [100 µM] | [13] -46.1% [100 µM] | [14] -46.2% [100 µM] | [15] -77.2% [100 µM] | [16] -61.9% [100 µM] | [17] -60.1% [100 µM] | [18] -16.2% [100 µM] | [19] -49.5% [100 µM]
inactive: [11] 46.8% [100 µM]

CC(C)OC(=O)Nc1cc(F)c(F)cc1F
inactive: [1] 95.4% | [2] 94.1% | [3] 102% | [4] 86.1% | [5] 96.3% | [6] 101% | [7] 97.1% | [8] 93.6% | [9] 103% | [10] 103% | [11] 102% | [12] 101% | [13] 100% | [14] 93.5% | [15] 100% | [16] 95.5% | [18] 101% | [19] 102%

O=c1[nH]c2cc(Cl)c(Cl)cc2n2cc3ncccc3c12
inactive: [1] 112% | [2] 82.3% | [3] 83% | [4] 56.9% | [5] 94.1% | [6] 89.7% | [7] 59.9% | [8] 73.6% | [9] 52.1% | [10] 58.8% | [11] 27.4% | [12] 76.1% | [13] 82.4% | [14] 146% | [15] 98.9% | [16] 86.2% | [17] 84.5% | [19] 81.8%

CCOc1ccccc1/C=N\Nc1ccc(S(=O)(=O)c2ccc(N/N=C/c3ccccc3OCC)cc2)cc1
inactive: [1] 103% | [2] 90.7% | [3] 93.5% | [4] 66.5% | [5] 126% | [6] 88.7% | [7] 67.2% | [8] 113% | [9] 94.7% | [10] 80.8% | [11] 94.8% | [12] 81.3% | [13] 93.1% | [14] 95% | [15] 87.6% | [16] 76% | [19] 92.8%
active: [18] -24.9%

O=C(N=c1n(-c2ccccc2)nc2n1CCN2C1=NCCN1C(=O)c1ccc(Cl)cc1)c1ccc(Cl)cc1
inactive: [1] 83.3% | [2] 77.1% | [3] 80.8% | [4] 59.8% | [5] 74.6% | [6] 59.1% | [7] 75.2% | [8] 73.7% | [9] 51.4% | [10] 14.5% | [11] 73.9% | [12] 73.2% | [13] 78.7% | [14] 88.8% | [15] 92.9% | [16] 59% | [17] 53.6% | [18] 82.7% | [19] 73.3%

CC1(C)CC[C@]2(C(=O)OC(=O)[C@]34CCC(C)(C)C[C@@H]3C3=CC[C@@H]5[C@@]6(C)CCC(=O)C(C)(C)[C@@H]6CC[C@@]5(C)[C@]3(C)CC4)CC[C@]3(C)C(=CC[C@@H]4[C@@]5(C)CCC(=O)C(C)(C)[C@@H]5CC[C@]43C)[C@H]2C1
inactive: [1] 76.1% [100 µM] | [2] 81.3% [100 µM] | [3] 55.8% [100 µM] | [4] 59.9% [100 µM] | [5] 95.3% [100 µM] | [6] 73.8% [100 µM] | [7] 45.6% [100 µM] | [8] 95.6% [100 µM] | [9] 44.4% [100 µM] | [10] 41.5% [100 µM] | [11] 65% [100 µM] | [12] 61% [100 µM] | [13] 59.8% [100 µM] | [14] 98.3% [100 µM] | [15] 72.9% [100 µM] | [16] 84.4% [100 µM] | [17] 74% [100 µM] | [18] 57.3% [100 µM] | [19] 69.5% [100 µM]

CC(C)c1ccc(/C=N/N=C(N)N)cc1
inactive: [1] 102% | [2] 87.1% | [3] 93.8% | [4] 73.2% | [5] 95.1% | [6] 83.2% | [7] 50.9% | [8] 106% | [9] 35.7% | [10] 45.7% | [11] 21.6% | [12] 17.1% | [13] 89.8% | [14] 89.5% | [15] 85.5% | [16] 89.5% | [17] 72.6% | [18] 97.8% | [19] 79.4%

O=C1NC(=O)C(Cc2ccccc2)(Cc2ccccc2)N1
inactive: [1] 102% | [2] 101% | [3] 97.9% | [4] 93.6% | [5] 89.4% | [6] 109% | [7] 92.1% | [8] 102% | [9] 92.4% | [10] 90.5% | [11] 104% | [12] 91% | [13] 104% | [14] 110% | [15] 98.1% | [16] 115% | [17] 98.9% | [19] 101%
